Read-out in experiment [1]: Urokinase-type plasminogen activator receptor (uPAR), PLAUR (gene 5329)
The experiment is described as follows: BSK_4H_uPAR: BioMAP Diversity Plus: 4H Assay for Urokinase-type plasminogen activator receptor (uPAR) Biomarker Activity (AID 2283030). The conditions noted are these: primary human endothelial cells (HUVEC); actives raise or lower the signal. A digest of the protocol: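 Cell-surface uPAR ELISA signal, measured 24 h after dosing human umbilical vein endothelial cells, was analyzed with bidirectional fitting relative to DMSO. Parallel SRB staining of total protein tracked overt cytotoxicity.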

Read-out in experiment [2]: Vascular endothelial growth factor receptor 2 (Homo sapiens) (UniProt P35968)
Kind of experiment: BSK_4H_VEGFRII: BioMAP Diversity Plus: 4H Assay for Vascular endothelial growth factor receptor 2 (VEGFR2) Biomarker Activity (AID 2283031). Conditions: primary human endothelial cells (HUVEC); actives raise or lower the signal. The essentials: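 ELISA read-out of VEGFRII in primary human umbilical vein endothelium, taken 24 h after chemical treatment. Responses are expressed relative to DMSO, with bidirectional fitting.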

Read-out in experiment [3]: Vascular cell adhesion molecule 1 (VCAM1), VCAM1 (gene 7412)
The experiment is described as follows: BSK_4H_VCAM1: BioMAP Diversity Plus: 4H Assay for Vascular cell adhesion molecule 1 (VCAM1) Biomarker Activity (AID 2283033). Conditions: primary human endothelial cells (HUVEC); actives raise or lower the signal. The essentials: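 Primary human umbilical vein endothelial cells, 4H stimulation system, treated for 24 h; cell-surface VCAM-1 quantified by ELISA. Bidirectional fitting against DMSO; cytotoxicity tracked by SRB total-protein staining in parallel cultures.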

Read-out in experiment [4]: Interferon-gamma inducible Protein 10 (IP10), CXCL10 (gene 3627)
Kind of experiment: BSK_BE3C_IP10: BioMAP Diversity Plus: BE3C Assay for Interferon-gamma inducible Protein 10 (IP10) Biomarker Activity (AID 2283034). The conditions noted are these: primary human bronchial epithelial cells; actives raise or lower the signal. A digest of the protocol: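 Primary human bronchial epithelial cells, with IP-10 measured by ELISA 24 hours after chemical dosing. Bidirectional fit against DMSO; cytotoxicity checked by SRB total protein staining in parallel cultures.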

Read-out in experiment [5]: Monokine induced gamma interferon (MIG), CXCL9 (gene 4283)
The experiment is described as follows: BSK_BE3C_MIG: BioMAP Diversity Plus: BE3C Assay for Monokine induced gamma interferon (MIG) Biomarker Activity (AID 2283035). Conditions: primary human bronchial epithelial cells; actives raise or lower the signal. A digest of the protocol: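 Primary human bronchial epithelial cells treated for 24 h; MIG levels measured by ELISA, fitted bidirectionally versus DMSO. Parallel SRB total-protein staining assessed cytotoxicity.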

Read-out in experiment [6]: Transforming growth factor beta 1 (TGFb1), TGFB1 (gene 7040)
Kind of experiment: BSK_BE3C_TGFb1: BioMAP Diversity Plus: BE3C Assay for Transforming growth factor beta 1 (TGFb1) Biomarker Activity (AID 2283036). The conditions noted are these: primary human bronchial epithelial cells; actives raise or lower the signal. A digest of the protocol:
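Primary human bronchial epithelial cells dosed with chemical; TGF-b1 measured by ELISA 24 h after dosing. Bidirectional curve fitting against DMSO negative control; SRB total-protein staining in parallel cultures gauged cytotoxicity.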

Read-out in experiment [7]: Plasminogen activator inhibitor-1 (PAI1), SERPINE1 (gene 5054)
The experiment is described as follows: BSK_BE3C_PAI1: BioMAP Diversity Plus: BE3C Assay for Plasminogen activator inhibitor-1 (PAI1) Biomarker Activity (AID 2283037). Conditions: primary human bronchial epithelial cells; actives raise or lower the signal. The essentials:
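Primary human bronchial epithelial cells (BE3C system) exposed 24 h; PAI-1 quantified by ELISA. Parallel sulforhodamine B staining of total protein flags cytotoxicity. Bidirectional fit versus DMSO.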

Read-out in experiment [8]: urokinase plasminogen activator (uPA), PLAU (gene 5328)
Kind of experiment: BSK_BE3C_uPA: BioMAP Diversity Plus: BE3C Assay for urokinase plasminogen activator (uPA) Biomarker Activity (AID 2283038).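 Further: uPA protein level quantified by ELISA in cell cultures; uPA read one day after compound addition.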 The conditions noted are these: primary human bronchial epithelial cells; actives raise or lower the signal. The essentials: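 Bronchial epithelial cells (human, primary); chemical 24 h; uPA by ELISA; bidirectional fit vs DMSO. SRB (0.1%, after 10% TCA fixation, 560 nm) in parallel cultures for cytotoxicity.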

Read-out in experiment [9]: Urokinase-type plasminogen activator receptor (uPAR), PLAUR (gene 5329)
The experiment is described as follows: BSK_BE3C_uPAR: BioMAP Diversity Plus: BE3C Assay for Urokinase-type plasminogen activator receptor (uPAR) Biomarker Activity (AID 2283039).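 On outcome: cells exposed to compound for one day before measurement.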 The conditions noted are these: primary human bronchial epithelial cells; actives raise or lower the signal. The essentials:
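Primary human bronchial epithelial cells dosed for 24 h; uPAR quantified by ELISA with bidirectional fitting against DMSO. Overt cytotoxicity assessed in parallel cultures by SRB total-protein staining (0.1% SRB, 560 nm).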

Read-out in experiment [10]: Interleukin-6 (IL6), IL6 (gene 3569)
The experiment is described as follows: BSK_CASM3C_IL6: BioMAP Diversity Plus: CASM3C Assay for Interleukin-6 (IL6) Biomarker Activity for (AID 2283040). Conditions: primary human coronary artery smooth muscle cells; actives raise or lower the signal.

Read-out in experiment [11]: Tissue plasminogen activator (tPA), PLAT (gene 5327)
The experiment is described as follows: BSK_BE3C_tPA: BioMAP Diversity Plus: BE3C Assay for Tissue plasminogen activator (tPA) Biomarker Activity (AID 2283041).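 Further: tPA level quantified by ELISA one day after compound addition.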 Conditions: primary human bronchial epithelial cells; actives raise or lower the signal. The essentials: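 Primary human bronchial epithelial cells in the BE3C system, exposed to compound for 24 h. tPA was quantified by ELISA; DMSO served as baseline, with gain or loss of signal fitted. Cytotoxicity checked in parallel cultures by SRB total-protein staining.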

Read-out in experiment [12]: Interleukin-8 (IL8), CXCL8 (gene 3576)
The experiment is described as follows: BSK_CASM3C_IL8: BioMAP Diversity Plus: CASM3C Assay for Interleukin-8 (IL8) Biomarker Activity (AID 2283042).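 Further: IL-8 protein level quantified by ELISA.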 The conditions noted are these: primary human coronary artery smooth muscle cells; actives raise or lower the signal.

Read-out in experiment [13]: Human Leukocyte Antigen - DR isotype (HLADR), HLA-DRA (gene 3122)
The experiment is described as follows: BSK_CASM3C_HLADR: BioMAP Diversity Plus: CASM3C Assay for Human Leukocyte Antigen - DR isotype (HLADR) Biomarker Activity (AID 2283043).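 Further: cell-surface HLA-DR protein level quantified by ELISA.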 The conditions noted are these: primary human coronary artery smooth muscle cells; actives raise or lower the signal.

Read-out in experiment [14]: Macrophage colony-stimulating factor (MCSF), CSF1 (gene 1435)
The experiment is described as follows: BSK_CASM3C_MCSF: BioMAP Diversity Plus: CASM3C Assay for Macrophage colony-stimulating factor (MCSF) Biomarker Activity (AID 2283044).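 Further: M-CSF protein amount quantified by ELISA after 24 h exposure.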 The conditions noted are these: primary human coronary artery smooth muscle cells; actives raise or lower the signal.

Read-out in experiment [15]: Low-density lipoprotein receptor (LDLR), LDLR (gene 3949)
The experiment is described as follows: BSK_CASM3C_LDLR: BioMAP Diversity Plus: CASM3C Assay for Low-density lipoprotein receptor (LDLR) Biomarker Activity (AID 2283045).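 Further: LDLR protein level on the cell surface quantified by ELISA.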 Conditions: primary human coronary artery smooth muscle cells; actives raise or lower the signal.

Read-out in experiment [16]: Monocyte Chemoattractant Protein-1 (MCP1), CCL2 (gene 6347)
Kind of experiment: BSK_CASM3C_MCP1: BioMAP Diversity Plus: CASM3C Assay for Monocyte Chemoattractant Protein-1 (MCP1) Biomarker Activity (AID 2283046).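 Further: MCP-1 level quantified by ELISA 24 h after dosing.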 Conditions: primary human coronary artery smooth muscle cells; actives raise or lower the signal.

Experiment [17] can be described thus: BSK_CASM3C_Proliferation: Cell Proliferation Assessment in the BioMAP Diversity Plus: CASM3C Assay (AID 2283047).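 Further: sulforhodamine B total protein stain as relative cell number at 560 nm; sub-confluent cells exposed 48 h before staining; fitted both ways against DMSO so gain or loss of cell number.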 Conditions: primary human coronary artery smooth muscle cells.
Read-out in experiment [18]: Monokine induced gamma interferon (MIG), CXCL9 (gene 4283)
Kind of experiment: BSK_CASM3C_MIG: BioMAP Diversity Plus: CASM3C Assay for Monokine induced gamma interferon (MIG) Biomarker Activity (AID 2283048). Conditions: primary human coronary artery smooth muscle cells; actives raise or lower the signal.

Read-out in experiment [19]: serum amyloid A (SAA), SAA1 (gene 6288)
Kind of experiment: BSK_CASM3C_SAA: BioMAP Diversity Plus: CASM3C Assay for serum amyloid A (SAA) Biomarker Activity (AID 2283049).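 Further: SAA protein level quantified by ELISA.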 The conditions noted are these: primary human coronary artery smooth muscle cells; actives raise or lower the signal.

The results in this text go back to PubChem BioAssay (EPA / NIEHS).

As a reminder, the AC50 is the concentration giving half of the maximal activity seen.

The source made the active and inactive calls. How the source made its calls: active means hit-call score of the fitted dose curve at least 0.9, where 1 is the maximum; inactive means score below 0.9.

For the compound `O=C1CCCCCCCCCCCN1`, the result in experiment [1], in experiment [2], in [3], in experiment [4], in [5] and in [6] was inactive. The outcome in experiment [7], in experiment [8], in [9], in experiment [10], in [11] and in experiment [12] was inactive. The outcome in experiment [13], in experiment [14], in experiment [15], in [16], in [17] and in [18] was inactive. In addition, the result in [19] was inactive.
As to `O=C(Oc1ccccc1)c1ccccc1C(=O)Oc1ccccc1`, the outcome in [1], in experiment [2], in experiment [3], in experiment [4], in experiment [5] and in experiment [6] was inactive. Besides, the result in experiment [7], in [8], in experiment [9], in [10], in [11] and in [12] was inactive. Also, the result in experiment [13], in [14], in experiment [15], in experiment [16], in [17] and in experiment [18] was inactive. Moreover, in experiment [19], the outcome was inactive.
As for `O=C1CCCCCCCCCCC1`, the outcome in experiment [1], in experiment [2], in experiment [3], in experiment [4], in [5] and in [6] was inactive. In addition, the result in [7], in [8], in experiment [9], in [10], in experiment [11] and in experiment [12] was inactive. The result in experiment [13], in [14], in [15], in experiment [16], in experiment [17] and in experiment [18] was inactive. Further, in experiment [19], the result was inactive.
Take `CCCCCCOC(=O)CCCCC(=O)OCCCCCC`: the result in experiment [1], in [2], in [3], in [4], in [5] and in experiment [6] was inactive. Besides, the outcome in experiment [7], in experiment [8], in [9], in [10], in [11] and in experiment [12] was inactive. Besides, the outcome in [13], in experiment [14], in experiment [15], in experiment [16], in experiment [17] and in experiment [18] was inactive. Moreover, the outcome in experiment [19] was inactive.
On to `Oc1ccc(/C=C/c2cc(O)cc(O)c2)cc1`, for which the concentration at half-maximal activity (AC50) is 1.24 µM (active) in experiment [1]; 11.1 µM (active) in experiment [9]; 13.6 µM (active) in [10]; 10.5 µM (active) in experiment [17]; 15.9 µM (active) in [19]. For the same compound, the result in experiment [2], in experiment [3], in [5], in experiment [6], in experiment [7] and in experiment [8] was inactive. The outcome in experiment [11], in experiment [12], in [13], in experiment [14], in experiment [15] and in experiment [16] was inactive. In addition, the result in experiment [18] was inactive.
Regarding `CC(C)C(=O)OCCc1ccccc1`, the outcome in experiment [1], in experiment [2], in experiment [3], in [4], in [5] and in experiment [7] was inactive. In addition, the outcome in experiment [8], in experiment [9], in [10], in experiment [11], in [12] and in experiment [13] was inactive. Moreover, the outcome in [14], in experiment [15], in experiment [16], in [17], in experiment [18] and in experiment [19] was inactive.
Turning to `Nc1nc(N)nc(-c2ccccc2)n1`, the result in [1], in experiment [2], in [3], in experiment [4], in experiment [5] and in experiment [7] was inactive. Besides, the result in [8], in experiment [9], in experiment [10], in experiment [11], in [12] and in experiment [13] was inactive. In addition, the result in experiment [14], in [15], in experiment [16], in experiment [17], in [18] and in [19] was inactive.
